{"source": "PubChem BioAssay AID588352", "about": "(The Scripps Research Institute Molecular Screening Center, 2011)", "note": "Screen size: about 360,000 compounds; about 620 (0.17%) were called active. The full list was thinned out, with actives kept by preference. A number with no mark means an inactive call.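 The calls were made as follows: active = inhibition above a per-campaign cutoff, the mean of all compounds plus 3 SD (cut at about 60% in these data); inactive = the rest.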", "data": [{"biological_target": "Nuclear receptor coactivator 3 (Homo sapiens) (UniProt Q9Y6Q9)", "sequence (Q9Y6Q9 whole entry, looked up, the tested form may be a part)": "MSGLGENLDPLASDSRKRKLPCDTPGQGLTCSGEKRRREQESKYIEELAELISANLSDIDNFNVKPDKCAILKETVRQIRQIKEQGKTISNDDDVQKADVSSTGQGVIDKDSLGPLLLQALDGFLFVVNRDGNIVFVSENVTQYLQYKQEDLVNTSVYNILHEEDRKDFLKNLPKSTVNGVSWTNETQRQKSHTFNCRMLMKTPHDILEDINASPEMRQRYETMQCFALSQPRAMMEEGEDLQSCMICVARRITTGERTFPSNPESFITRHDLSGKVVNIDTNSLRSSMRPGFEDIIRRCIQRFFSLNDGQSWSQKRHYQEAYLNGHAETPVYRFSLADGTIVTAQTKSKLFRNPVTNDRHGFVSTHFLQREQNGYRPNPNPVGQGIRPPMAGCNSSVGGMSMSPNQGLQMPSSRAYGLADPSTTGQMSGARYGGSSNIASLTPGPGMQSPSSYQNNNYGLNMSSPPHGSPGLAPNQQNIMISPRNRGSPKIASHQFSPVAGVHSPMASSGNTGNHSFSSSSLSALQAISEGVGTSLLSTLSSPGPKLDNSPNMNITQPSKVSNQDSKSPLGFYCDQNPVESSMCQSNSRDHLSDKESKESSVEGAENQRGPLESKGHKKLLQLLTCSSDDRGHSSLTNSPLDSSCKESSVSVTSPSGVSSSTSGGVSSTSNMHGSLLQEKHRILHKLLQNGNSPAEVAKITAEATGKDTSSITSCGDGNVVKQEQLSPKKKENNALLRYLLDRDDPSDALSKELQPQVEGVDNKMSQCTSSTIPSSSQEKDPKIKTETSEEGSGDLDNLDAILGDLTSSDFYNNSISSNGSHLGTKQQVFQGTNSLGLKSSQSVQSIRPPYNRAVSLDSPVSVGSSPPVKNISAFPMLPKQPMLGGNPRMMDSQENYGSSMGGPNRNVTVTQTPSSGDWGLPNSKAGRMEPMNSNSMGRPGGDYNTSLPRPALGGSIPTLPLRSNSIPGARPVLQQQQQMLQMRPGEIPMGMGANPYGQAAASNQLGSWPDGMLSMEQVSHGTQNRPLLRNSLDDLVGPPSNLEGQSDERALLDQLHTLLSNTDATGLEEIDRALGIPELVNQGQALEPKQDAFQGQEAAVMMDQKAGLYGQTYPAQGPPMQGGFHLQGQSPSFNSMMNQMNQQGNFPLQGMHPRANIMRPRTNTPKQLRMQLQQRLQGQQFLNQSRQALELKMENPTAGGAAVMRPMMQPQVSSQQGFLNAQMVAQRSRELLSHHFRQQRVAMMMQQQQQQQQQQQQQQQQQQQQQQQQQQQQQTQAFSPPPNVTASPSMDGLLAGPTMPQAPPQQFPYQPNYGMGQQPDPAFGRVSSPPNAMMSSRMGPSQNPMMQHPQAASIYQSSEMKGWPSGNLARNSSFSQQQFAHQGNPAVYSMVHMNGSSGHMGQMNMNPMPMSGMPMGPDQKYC", "test": "SRC3 coactivator transcriptional activity inhibitors, primary screen, cell-based, luminescence (AID 588352);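 also: 0% = DMSO-treated cells and 100% = gossypol-treated cells at 36 µM; higher means less SRC3-driven luciferase light from the GAL4 reporter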", "conditions": "HEK293 GAL4-SRC3 luciferase reporter, at 3.6 µM, stronger effect = higher value", "values": [{"smiles": "FC(F)(F)c1cc(C(F)(F)F)c2ccc(N3CCN(c4ccccc4)CC3)nc2n1", "inhibition": "1.84%"}, {"smiles": "COc1ccc(NC(=S)N2N=CCC2c2ccccc2)cc1", "note": "(stereo not given)", "inhibition": "-88%"}, {"smiles": "COc1ccc(F)cc1C(=O)C1CCCN(C(=O)CCc2ccccn2)C1", "note": "(stereo not given)", "inhibition": "14.9%"}, {"smiles": "CCCN(CCC)S(=O)(=O)c1ccc(C(=O)N2CC3CCC(CC3)C2)cc1", "inhibition": "21.3%"}, {"smiles": "C[C@@H]1CN([C@H](C)CO)C(=O)c2cc(-c3ccc(F)cc3)cnc2O[C@H]1CN(C)C(=O)c1ccc(F)cc1", "inhibition": "-2.15%"}, {"smiles": "C[C@H](C(=O)CC(=O)OC(C)(C)C)[C@H](O)c1ccc(C(F)(F)F)cc1", "inhibition": "4.25%"}, {"smiles": "COCc1ccc(C(=O)NC2CC(C)(C)Cc3c2cnn3-c2ccc(C)cc2)o1", "note": "(stereo not given)", "inhibition": "16.3%"}, {"smiles": "O=C(OC12CC3CC(CC(C3)C1)C2)c1ccc(NCc2cc(O)ccc2O)cc1", "inhibition": "74.5% (active)"}, {"smiles": "CN(CC(=O)Nc1c(Cl)cccc1Cl)C(=O)CC1OC(=O)c2ccccc21", "note": "(stereo not given)", "inhibition": "12.4%"}, {"smiles": "Cc1cc(S(=O)(=O)NC2CCCC2)ccc1-n1cnnn1", "inhibition": "2.04%"}, {"smiles": "COc1cccc2cc(C(=O)NCc3ccc(C)cc3)c(=N)oc12", "inhibition": "14.3%"}, {"smiles": "O=S(=O)(NCCc1ccc(Cl)cc1)c1cccs1", "inhibition": "14%"}, {"smiles": "CCCCCN(C(=O)NC(=O)Nc1cccc(C)c1C)S(C)(=O)=O", "inhibition": "-2.15%"}, {"smiles": "Cc1ccc(/C=N/NC(=O)C(NC(=O)c2ccccc2)c2n[nH]c(=O)c3ccccc23)cc1", "note": "(stereo not given)", "inhibition": "-30.1%"}, {"smiles": "CC(OC(=O)c1ccc(NS(=O)(=O)c2ccc3[nH]c(=O)[nH]c3c2)cc1)C(=O)Nc1cccc(Cl)c1Cl", "note": "(stereo not given)", "inhibition": "4.52%"}, {"smiles": "COc1ccc(NC2CCCN(C(=O)c3ccccc3-c3ncc[nH]3)C2)cc1", "note": "(stereo not given)", "inhibition": "-11.7%"}, {"smiles": "O=C(O)C1CCN(C(=O)c2cc(F)cc3c2OCOC3)CC1", "inhibition": "1.17%"}, {"smiles": "Cc1ccsc1C1C(C#N)=C(N)OC2=C1C(=O)CC(C)C2", "note": "(stereo not given)", "inhibition": "-1.41%"}, {"smiles": "O=C(NNS(=O)(=O)Cc1ccccc1)c1ccc([N+](=O)[O-])cc1", "inhibition": "-12.1%"}, {"smiles": "COc1ccc(CCNC(=O)CCc2cn(C)c3ccccc23)c(OC)c1", "inhibition": "-10.8%"}, {"smiles": "CC(C)CC[n+]1ccn(C2=C([O-])c3ccccc3C(=O)/C2=N\\S(=O)(=O)c2ccccc2)c1", "inhibition": "-4.74%"}, {"smiles": "CCCNC(=O)c1ccc(N2CCC3(CC2)CC(c2ccc(Cl)cc2)=NO3)c([N+](=O)[O-])c1", "inhibition": "0.35%"}, {"smiles": "CC1(C)CC(=O)C=C(c2ccc(Cl)c(C(F)(F)F)c2)C1", "inhibition": "-9.95%"}, {"smiles": "Cc1ccc(NC(=O)NC(=O)CSc2nnc(-c3ccc(OC(F)F)cc3)n2N)c(C)c1", "inhibition": "-17.3%"}, {"smiles": "Cc1ccccc1/C=C\\c1nc(O)c([N+](=O)[O-])c(=O)[nH]1", "inhibition": "2.28%"}, {"smiles": "CC1(C(=O)O)CCCN(C(=O)/C=C/c2ccccc2)C1", "note": "(stereo not given)", "inhibition": "-1.88%"}, {"smiles": "CC(C)(C)OC(=O)NCCCCCNC(=O)c1nc[nH]c1C(=O)NCc1ccccc1", "inhibition": "-1.92%"}, {"smiles": "O=C(N/N=C/c1ccccc1O)/C(=C/c1ccccc1)CCO", "inhibition": "43.6%"}, {"smiles": "Cc1c(C(=O)c2cccc([N+](=O)[O-])c2)c2ccccn2c1CCC#N", "inhibition": "26.8%"}, {"smiles": "Cc1ccc(S(=O)(=O)Nc2ccccc2CNc2c(C)n(C)n(-c3ccccc3)c2=O)cc1", "inhibition": "22.2%"}, {"smiles": "CC(C)C(c1nnnn1C1CCCCC1)N1CCN(C(=O)c2ccco2)CC1", "note": "(stereo not given)", "inhibition": "-1.28%"}, {"smiles": "CC1(C(=O)O)CCC(C(=O)Nc2ccc(Cl)c(Cl)c2)C1(C)C", "note": "(stereo not given)", "inhibition": "7.83%"}, {"smiles": "CC(C)[C@H](NC(=O)N1CC(=O)Nc2ccccc21)C(=O)N[C@@H](Cc1c[nH]c2ccccc12)C(=O)O", "inhibition": "11.1%"}, {"smiles": "O=C(COc1ccc(S(=O)(=O)NCCc2ccccc2)cc1)N1CCCC1", "inhibition": "15.7%"}, {"smiles": "CCc1c(O)nc(SCC(=O)Nc2ccccc2)n(C(C)CC)c1=O", "note": "(stereo not given)", "inhibition": "-6.38%"}, {"smiles": "CC(C)(C)c1nc2ccccc2c(=O)n1N1C(=O)c2ccccc2C1=O", "inhibition": "2.66%"}, {"smiles": "CCOC(=O)c1c(C)n(C)c2ccc(OC)c(NC(=O)CN3CCC4(CC3)OCCO4)c12", "inhibition": "6.95%"}, {"smiles": "CC(C)OC(=O)c1ccc(NCc2cc(O)ccc2O)cc1Cl", "inhibition": "-31.6%"}, {"smiles": "Cc1nn(CC(=O)NC2CCCCC2)c(=O)c2cccn12", "inhibition": "-10.9%"}, {"smiles": "Brc1c(CSc2nncc3ccccc23)nc2ccccn12", "inhibition": "-11.5%"}, {"smiles": "COc1cccc(Nc2nnc(SCC(=O)N3CC(C)OC(C)C3)s2)c1", "note": "(stereo not given)", "inhibition": "-8.99%"}, {"smiles": "Cc1ccc(OCCNC(=O)c2cccc(S(=O)(=O)N3CCN(Cc4ccccc4)CC3)c2)cc1", "inhibition": "0.45%"}, {"smiles": "Cc1c(NC(=O)COC(=O)/C=C/c2cccc(F)c2)c(=O)n(-c2ccccc2)n1C", "inhibition": "-6.79%"}, {"smiles": "O=C(CN1C(=O)c2ccccc2S1(=O)=O)N1CCc2ccccc21", "inhibition": "78.1% (active)"}, {"smiles": "O=S(=O)(Cc1nnnn1-c1ccc(Br)cc1)c1ccc(F)cc1", "inhibition": "-7.02%"}, {"smiles": "Cn1cnc(C(F)(F)F)c1-c1ccc([N+](=O)[O-])cc1", "inhibition": "9.14%"}, {"smiles": "Cc1nc2c(ncn2-c2ccccc2)c(=O)n1NC(=O)CN1CCCC1", "inhibition": "6.67%"}, {"smiles": "CC[C@H]1CN2CCc3cc(OC)c(OC)cc3[C@@H]2C[C@@H]1C[C@H]1NCCc2cc(OC)c(OC)cc21", "inhibition": "94.6% (active)"}, {"smiles": "C/C(=C\\c1ccccc1)C1NC(=O)c2c(sc3c2CCCC3)N1", "note": "(stereo not given)", "inhibition": "21.8%"}, {"smiles": "COc1ccc(OC)c(Cc2cnc3nc(N)nc(N)c3c2C)c1", "inhibition": "63.7% (active)"}, {"smiles": "N=c1c2c(-c3ccccc3)c(-c3ccccc3)n(Cc3ccccc3)c2ncn1CCCO", "inhibition": "62.7% (active)"}, {"smiles": "O=C(Nc1cc(-c2ccccc2)nn1-c1ccccc1F)c1ccc([N+](=O)[O-])cc1", "inhibition": "-5.69%"}, {"smiles": "Cc1ccc(C)c(S(=O)(=O)N2CC(=O)Nc3ccccc32)c1", "inhibition": "22.6%"}, {"smiles": "CC(C)CC(CO)N1CCN(C(=O)c2ccc(Cl)cc2Cl)CCC1=O", "note": "(stereo not given)", "inhibition": "5.22%"}, {"smiles": "COc1ccc(C(=O)N/N=C2\\CCS(=O)(=O)c3ccc(F)cc32)cc1OC", "inhibition": "5.88%"}]}]}
